Screens as filed in PubChem BioAssay.
TSHR antag: human thyrotropin receptor antagonism; activity change, negative = inhibition, % at 11.5 µM; P16473; TSHR-expressing cells, TSH-stimulated cAMP HTRF, 2 h; stronger effect = lower value; 0.2% of 330,000 active; AID 504810;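 active = activity change below a set negative limit, meaning inhibition stronger than a set level, cut at about -70% in these data; inconclusive = activity change between two set negative limits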
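Inhibition of cAMP made by TSHR-expressing cells under TSH stimulation (4nM final, EC80; 2 h, 37 deg C) is quantified with a one-step lysis HTRF kit, anti-cAMP cryptate versus cAMP-d2.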
Gal4-VP16 FLuc: Gal4-VP16 reporter inhibition counter-screen; Drosophila S2 Gal4-VP16 UAS-luciferase, luminescence, 20 h; Potency, µM (titrated, usually from 53.6 µM), for the others: top-dose activity, negative = inhibition, most hits filed as inhibitors; 3.5% of 310,000 active;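 also: Gal4-VP16 expression switched on by copper sulfate through the metallothionein promoter; potency is read from the fitted curve at half-maximal effect; nearly all actives have a fitted effect of over 50% in size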
RORg inh: ROR gamma (mouse) transcription inhibition; P51450; Drosophila S2 Gal4-RORgamma UAS-luciferase reporter, 20 h; Potency, µM (series often up to 53.6 µM), inactives show top-dose activity change, negative = inhibition, usual class: inhibitors; 5.4% of 310,000 active; AID 2551; also: potency is read from the fitted curve at half-maximal effect; nearly all actives have a fitted effect of over 60% in size
Target sequence (P51450 whole entry, looked up, the tested form may be a part): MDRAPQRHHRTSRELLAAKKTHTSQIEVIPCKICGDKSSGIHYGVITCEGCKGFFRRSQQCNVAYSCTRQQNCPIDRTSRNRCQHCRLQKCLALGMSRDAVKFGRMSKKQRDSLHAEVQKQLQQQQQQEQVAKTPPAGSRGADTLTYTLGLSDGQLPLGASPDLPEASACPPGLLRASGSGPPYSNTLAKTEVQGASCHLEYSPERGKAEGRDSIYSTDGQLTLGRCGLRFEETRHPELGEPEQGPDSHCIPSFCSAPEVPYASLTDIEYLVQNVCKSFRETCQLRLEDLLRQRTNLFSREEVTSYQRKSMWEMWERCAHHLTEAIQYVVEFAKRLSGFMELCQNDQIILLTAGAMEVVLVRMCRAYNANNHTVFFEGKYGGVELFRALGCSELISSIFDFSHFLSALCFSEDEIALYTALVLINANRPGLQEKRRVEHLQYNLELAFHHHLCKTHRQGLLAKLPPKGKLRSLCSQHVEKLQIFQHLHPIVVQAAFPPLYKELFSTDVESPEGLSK
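Compounds are pin-transferred onto Drosophila Schneider cells expressing a copper-inducible Gal4–ROR gamma transactivation domain fusion. After 1 hr, copper sulfate is added to 700 uM final; luciferase is read 20 hr later.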
ELG1 repair inh: inhibitors of ELG1-dependent DNA repair in HEK293T cells; HEK293T ELG1-luciferase reporter, luminescence, 16 h; DNA damage induced by 5-fluorouridine; 2.3% of 330,000 active; Potency, µM (titrated, usually from 46.1 µM), inactives show at the top dose activity change, negative = inhibition, actives largely listed as inhibitors; AID 504467; also: potency is read from the fitted curve at half-maximal effect; nearly all actives have a fitted effect of over 55% in size
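Luminescence from the luciferase reporter, measured 30 min after ONE-Glo reagent at room temperature, was the read-out. Beforehand, 2,000 cells per well were exposed for 16 hr at 37 °C to 5-fluorouridine together with compound or vehicle.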
B2AR arrestin: recruits beta-arrestin to the human beta2-adrenergic receptor; 0.02% of 330,000 active; Potency, µM (doses to about 46.1 µM), without a hit: at the top dose activation, usual class: activators; P07550; AID 492947; beta-arrestin recruitment to beta2AR, cell-based reporter;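 also: potency is read from the fitted curve at half-maximal effect; 0% = DMSO controls and full agonism = EC100 isoproterenol or metaproterenol; nearly all actives have a fitted effect of over 65% in size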
* marks the source's active call; other numbers are inactive results; ? = inconclusive; nt = not tested or not shown; [ ] = remark or other dose. Most compounds without a hit are left out; they make up all but 7.5% or so of the library. Unless noted, calls follow the shape of the dose curve; as a rule, active = well fitted curve in the direction sought with a large enough effect; inconclusive = small, poorly fitted or top-dose-only effect, or another doubt; inactive = no such curve, though single readings can be large; an effect the other way counts as inactive or inconclusive. Unless noted, % is scaled to controls: 0 for no effect and ±100 for the full control effect.

SMILES | TSHR antag | Gal4-VP16 FLuc | RORg inh | ELG1 repair inh | B2AR arrestin
COc1ccc(Nc2cc(O)c3ncccc3c2)cc1 | -6 | nt | nt | nt | 0%
CCOc1ccc(C(C)=O)cc1COC(=O)c1ccc2c(c1)NC(=O)CS2 | -20 | nt | nt | 16µM* | ?
Cc1ccc(S(=O)(=O)N(C)C)cc1NC(=S)NC(C)CCCC(C)C (stereo not given) | -8 | ? | 18µM* | -17% | 0%
CC(=O)c1cccc(NC(=O)CSc2ccc(-c3sc(C)nc3C)nn2)c1 | -17 | 0% | -5% | 23µM* | 0%
O=S(=O)(Nc1cccc2cccnc12)c1ccc2ccccc2c1 | nt | 0.63µM* | 5.6µM* | nt | nt
CCOC(=O)N/N=C/c1ccccc1OCc1ccc(Cl)cc1 | 0 | -5% | ? | 3% | -1%
COc1ccc(O)c(-c2cc(-c3ccc(F)cc3)n[nH]2)c1 | -1 | ? | 13µM* | ? | 0%
O=C1/C(=C/c2ccncc2)CCC/C1=C\c1ccncc1 | -25 | 5µM* | 6.3µM* | ? | 0%
C=CCN=c1scc(-c2ccco2)n1/N=C/c1ccc(O)c(O)c1O | -15 | 10µM* | 3.2µM* | ? | 0%
COCc1c(C#N)c(NCCc2ccccc2)nc(C)c1[N+](=O)[O-] | -11 | 5% | -8% | ? | -2%
COCCN(CCOC)c1nc(C)nc2c1nc(-c1ccccc1)n2CCN1CCOCC1 | nt | -13% | 1% | nt | nt
Cc1cccc(SCc2noc(C(=O)NC(C)C)c2C(=O)O)c1 | -5 | 16µM* | ? | -2% | 0%
Cc1ccc(-c2ccccc2NC(=O)C2C3C=CC(C3)C2C(=O)O)o1 (stereo not given) | 48 | 4.5µM* | 4.5µM* | 6% | 0%
Cc1ccc(Nc2cc(C)nc(NCc3ccccc3)n2)cc1 | 4 | ? | ? | -24% | 0%
O=C(Nc1ccncc1)c1ccc(-c2ccccc2)cc1 | ? | ? | 7.9µM* | 1.8µM* | 0%
CN(C(=O)COC(=O)c1ccc(Cl)nc1)C1CCS(=O)(=O)C1 (stereo not given) | 11 | -8% | 23% | 12% | 0%
CCOc1ccc(-c2cc(CCCC(=O)NCc3ccco3)no2)cc1 | -2 | ? | 0.11µM* | ? | 0%
O=C(Nc1ccc(Cc2ccncc2)cc1)C1CCC(N2C(=O)C3C4C=CC(C4)C3C2=O)CC1 (stereo not given) | -21 | ? | -42% | 6.5µM* | -1%
CC[C@@H](C)[C@H](N)C(=O)NC[C@H]1O[C@@H](n2cnc3c(N)ncnc32)[C@H](O)[C@@H]1O | 21 | nt | nt | 30% | 0%
O=C(NC(=S)NCCc1ccccc1)c1ccco1 | -3 | ? | 6.3µM* | ? | 0%
CCOc1ccc(CC(=O)Nc2nccs2)cc1 | 1 | -6% | 28% | -3% | 0%
O=C(N/N=C/c1ccncc1)c1cc(C2CC2)nc2ccccc12 | 5 | -9% | 3% | 13% | 0%
COc1cccc(NC(=O)Cc2ccccc2)c1 | 2 | 9% | ? | ? | 0%
CCOC(=O)Cc1c(C)nc2c(-c3cccc(Br)c3)c[nH]n2c1=O | -3 | 14µM* | 4.5µM* | 16µM* | 0%
N#C/C(=C/c1cn(-c2ccccc2)nc1-c1cccc(OCc2ccc(F)cc2)c1)C(=O)NCCCn1ccnc1 | -14 | 11µM* | ? | 15µM* | 0%
SMILES | TSHR antag | Gal4-VP16 FLuc | RORg inh | ELG1 repair inh | B2AR arrestin
CC(C)(C)c1csc(NC(=O)Cc2ccc(S(=O)(=O)N3CCOCC3)s2)n1 | -16 | nt | nt | -3% | 0%
COc1ccc(-c2noc(CNS(=O)(=O)c3ccc(NC(C)=O)cc3)n2)cc1OC | -3 | 5% | -11% | 2% | 0%
CC(C)(C)c1ccc(-c2n[nH]c(=S)n2/N=C/c2ccncc2)cc1 | -15 | 14µM* | ? | 0% | -1%
COc1ccc(/C=C/c2nc(N)nc(-c3ccccc3O)n2)cc1 | -36 | -1% | 36% | -9% | -1%
COc1ccc2oc(C(=O)NCc3cc(OC)c(OC)cc3OC)c(C)c2c1 | -19 | -4% | 35% | -24% | 3%
CN1/C(=C\C(=O)COC(=O)CNC(=O)c2ccc3ccccc3c2)C(C)(C)c2ccccc21 | 0 | ? | ? | -15% | 0%
COc1cc(Cl)ccc1OCc1cc(C(=O)N(C)Cc2cccc3cnccc23)no1 | -1 | -15% | 40% | 0% | -1%
Cc1ccc(-n2c(-c3c(-c4ccccc4)noc3C)n[nH]c2=S)cc1 | 7 | 10µM* | 4.5µM* | -8% | 0%
Cc1ccc(-c2nnc(Nc3ccc(C(=O)N(C)C)cc3)c3ccccc23)cc1S(=O)(=O)NCC1CCCO1 (stereo not given) | -2 | 1% | 37% | 21µM* | 0%
CCNC(=S)N/N=C(\C)c1ccc(N2CCOCC2)cc1 | -7 | 3.5µM* | 2.5µM* | -5% | 5%
COc1cccc(NC(=O)CN(c2ccccc2OC)S(=O)(=O)c2cccs2)c1 | 86 | nt | nt | 21µM* | 0%
CC(C)(C)OC(=O)NS(=O)(=O)NCc1ccco1 | nt | 5% | -28% | nt | nt
O=C(CN1C(=O)c2ccccc2S1(=O)=O)c1ccccc1F | 4 | ? | ? | ? | 0%
Cc1ccccc1-c1nccc(NCc2cccs2)n1 | nt | 1% | ? | nt | nt
Cc1ccc(NC(=O)c2sc3nc(C)nc(N4CCN(c5ccccn5)CC4)c3c2C)c(C)c1 | -16 | -3% | 10% | ? | 0%
Cc1ccc2c(c1)-n1c(nc3ccccc3c1=O)C(Cc1ccc(O)cc1)NC2=O (stereo not given) | 16 | nt | nt | ? | 0%
Cc1ccc2c(c1)Oc1ccc(NC(=O)CCCl)cc1C(=O)N2 | -3 | -5% | 24% | ? | 0%
CCc1c(C(=O)NNC(=S)NCc2ccccc2)csc1C | 6 | -15% | 6.3µM* | ? | -1%
Cc1ccc(/C=C/S(=O)(=O)NCC(=O)OCC(=O)N2CC(=O)Nc3ccccc32)cc1 | -2 | -1% | -3% | 16% | -1%
COc1cc(OC)cc(C(=O)O/N=C(\N)c2ccccn2)c1 | -5 | -6% | -34% | ? | 8%
CC1CCN(C(=O)C2CCCN(S(=O)(=O)c3ccc4c(c3)CC(C)N4C(=O)C3CC3)C2)CC1 (stereo not given) | -5 | -4% | 4% | -20% | -1%
Cc1cccc(N=Nc2c(C)[nH]n(C(N)=S)c2=O)c1C | -10 | 1.6µM* | 0.4µM* | ? | ?
CCN(CC)c1ccc(/C=N/NC(=S)NCc2ccccc2)c(O)c1 | 18 | 7.1µM* | 8.9µM* | ? | 0%
Cc1nc2sccn2c(=O)c1S(=O)(=O)Nc1ccc(N2CCN(S(C)(=O)=O)CC2)cc1 | 21 | 1% | 5% | 9.2µM* | 0%
Cc1cc(Br)ccc1S(=O)(=O)NCc1ccccc1 | -14 | 6% | 20% | 11% | 0%
COCCNC(=O)CSc1nc2ccc(N3CCOCC3)cc2c(=O)n1CCc1ccccc1 | -6 | ? | 3.5µM* | -28% | 0%
CCn1c(C)nc2cc(-c3nc4n(n3)Cc3ccccc3-4)ccc21 | 2 | 0.045µM* | 0.89µM* | ? | -2%
